Format in all cases: functional
Assay [1] addresses Solute carrier family 2, facilitated glucose transporter member 1 (Homo sapiens) (UniProt P11166). Description: ST_JUDE_LEISH: Cytotoxicity at 2uM final concentration against transgenic Leishmania Mexicana promastigotes LmGLUT1 that are glucose transport deficient and complemented with the human glucose transporter GLUT1. Activity is measured by DNA content using SYBR green in vitro.

The target in assay [2] is Hexose transporter 1 (Plasmodium falciparum) (UniProt O97467). Description: ST_JUDE_LEISH: Cytotoxicity at 2uM final concentration against transgenic Leishmania Mexicana promastigotes LmPfHT that are glucose transport deficient and complemented with the Plasmodium falciparum hexose transporter. Activity is measured by DNA content using SYBR green in vitro.
The target of assay [3] is Glucose transporter (Leishmania mexicana) (UniProt O61059). Nature of the assay: ST_JUDE_LEISH: Cytotoxicity at 2uM final concentration against transgenic Leishmania Mexicana promastigotes LmGT2 that are glucose transport deficient and complemented with the L. Mexicana glucose transporter 2. Activity is measured by DNA content using SYBR green in vitro.

These results are taken from ChEMBL document CHEMBL3433997, “St. Jude Leishmania screening dataset” (2016).

Chain of Solute carrier family 2, facilitated glucose transporter member 1 (Homo sapiens) (P11166 whole entry): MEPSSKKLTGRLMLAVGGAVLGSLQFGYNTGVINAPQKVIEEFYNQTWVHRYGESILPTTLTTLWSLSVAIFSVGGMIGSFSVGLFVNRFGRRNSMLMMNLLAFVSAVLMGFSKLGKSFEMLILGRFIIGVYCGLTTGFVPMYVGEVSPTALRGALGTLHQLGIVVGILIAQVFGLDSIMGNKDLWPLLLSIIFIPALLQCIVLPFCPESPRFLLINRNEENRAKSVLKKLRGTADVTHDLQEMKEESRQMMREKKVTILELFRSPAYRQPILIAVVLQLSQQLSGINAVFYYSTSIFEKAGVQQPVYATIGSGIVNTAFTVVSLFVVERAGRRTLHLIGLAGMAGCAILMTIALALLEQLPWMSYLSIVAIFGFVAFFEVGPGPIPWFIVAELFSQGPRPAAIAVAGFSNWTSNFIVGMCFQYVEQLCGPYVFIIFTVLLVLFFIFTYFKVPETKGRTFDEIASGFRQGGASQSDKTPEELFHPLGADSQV

As for `Cn1cnc(CCNC(=O)c2ccc(-c3cccc(-c4nc5cc(F)ccc5[nH]4)c3)cc2)c1`, the figures for the inhibition in assay [1], in assay [2] and in assay [3] were 2.97%, 1.64% and 0.52%, respectively.

As to `CCOc1c(N2CCN(CCCCNC(=O)c3ccc(NC(=O)c4ccc(Cl)cc4)cc3)CC2)ccc2ccccc12`, the inhibition – broadly, the change of the read-out against control, counted positive when it falls – in assay [1] was 0.72%; in assay [2], 0.48%; in assay [3], 0.9%.

For `Fc1cccc(COc2ccc(Nc3ncnc4sc(C#Cc5ncc[nH]5)cc34)cc2Cl)c1`, the inhibition is 0.39% in assay [1], -0.11% in assay [2] and -0.59% in assay [3].

Consider `COc1ccc2nccc([C@@H](O)CN3CCC(NCc4nc5c(F)cccc5[nH]4)CC3)c2c1`, for which the values for the inhibition in assay [1], in assay [2] and in assay [3] were 1.46%, 0.84% and -0.41%, respectively.

For `Cc1cc(=NN=Cc2ccc(Cl)cc2)c2cc(F)ccc2[nH]1`, the results for the inhibition in assay [1], in assay [2] and in assay [3] were -0.08%, 0.68% and -0.34%, respectively.

Take `CCOC(=O)NCC(=O)Nc1cccc(-c2cccc(-c3nc4cc(C(F)(F)F)ccc4[nH]3)c2)c1`: the results for the inhibition in assay [1], in assay [2] and in assay [3] were 1.41%, 0.35% and 5.34%, respectively.

Turning to `NC(=O)c1cccc(C(=O)Nc2cccc(-c3cccc(-c4nc5cc(F)ccc5[nH]4)c3)c2)c1`, the figures for the inhibition in assay [1], in assay [2] and in assay [3] were -0.39%, 0.68% and -0.72%, respectively.

On to `O=C(Cc1ccccc1)NC(CCN1CCC(NC(=O)c2ccc(Cl)cc2)CC1)c1ccc(Cl)c(Cl)c1` (stereo not drawn), for which the inhibition in assay [1] is 2.22%; in assay [2], 0.27%; in assay [3] it was 1.02%.

For the molecule `CN(C(=O)/C=C/c1cc(C(F)(F)F)ccc1F)C1CCN(CCCCCNC(=O)/C=C/c2ccc(Cl)c(Cl)c2)CC1`, the inhibition in assay [1] was found to be 3.67%; in assay [2] it was 3.45%; in assay [3] it was 2.56%.

For the molecule `O=S(=O)(NCCN1CCCC1)c1cccc(-c2cccc(CNCc3ccc(F)cc3)c2)c1`, the inhibition in assay [1] was 0.2%; in assay [2], 2.85%; in assay [3], -2.32%.

As to `CCc1ccc(C2=Nn3c(nnc3-c3cccs3)SC2)cc1`, the inhibition in assay [1] is 2.35%; in assay [2] it was 1.1%; in assay [3], -0.08%.

As to `COc1ccc(CNC2CCN(C)CC2)cc1-c1ccc(S(=O)(=O)NCc2ccccc2)s1`, the inhibition in assay [1] is 9.42%; in assay [2], 11.8%; in assay [3], 11.2%.

Consider `c1ccc(CCNCc2ccc(-c3cccc(-c4nc5ccccc5[nH]4)c3)cc2)nc1`, for which the inhibition in assay [1] amounted to 3.95%; in assay [2], 3.7%; in assay [3] it was 3.79%.

`CC(C)NC(=O)c1cccc(-c2ccc(OCCN3CCCC3c3cc4ccccc4[nH]3)cc2)c1` (stereo not drawn): the inhibition in assay [1] is 1.77%; in assay [2] it was 3.47%; in assay [3] it was -1.97%.

For `CN1CCN(Cc2nc(-c3ccc4c(Nc5ccc(F)c(O)c5)ccnc4c3)cs2)CC1`, the values for the inhibition in assay [1], in assay [2] and in assay [3] were 7.7%, 1.76% and 0.94%, respectively.

In the case of `OCC1CCN(Cc2cccc(-c3ccc(-c4nc5cc(C(F)(F)F)ccc5[nH]4)s3)c2)CC1`, the inhibition in assay [1] turned out to be 4.2%; in assay [2], 4.88%; in assay [3] it was 3.14%.

Take `CN(C)Cc1cccc(CNC(=O)c2sccc2OCc2ccc(Cl)cc2)c1`: the inhibition in assay [1] was -0.98%; in assay [2], -3.67%; in assay [3] it was 1.11%.

In the case of `COc1cc(NC(=O)c2sc(-c3ccc(Cl)cc3)cc2NC(=O)N2CCCC2)ccc1OCCN1CCCC1`, the inhibition in assay [1] was 2.35%; in assay [2], 3.29%; in assay [3] it was 1.4%.

For `CC1(C)N=C(N)N=C(N)N1c1cc(Cl)c(Cl)cc1Cl`, the inhibition in assay [1] is -2.58%; in assay [2] it was -2.74%; in assay [3] it was -3.01%.

For the molecule `CCCCN(CCCC)CCNC(=O)c1ccc(-c2nc3cc(Cl)ccc3[nH]2)c(OCC)c1`, the results for the inhibition in assay [1], in assay [2] and in assay [3] were 4.49%, 2.11% and 4.26%, respectively.

On to `O=C(C=Cc1ccc(Cl)c(Cl)c1)NCCCCCN1CCC(CCNC(=O)C(c2ccccc2)c2ccccc2)CC1`, for which the inhibition in assay [1] amounted to 3.47%; in assay [2], 1.79%; in assay [3], 0.8%.

`O=C(Nc1cccc(-c2ccc(NCCCN3CCCC3)nc2)c1)c1ccccc1`: the inhibition turned out to be 5.13% in assay [1], 6.59% in assay [2] and 0.77% in assay [3].

Turning to `CS(=O)(=O)CCNCc1nc(-c2ccc3ncnc(Nc4ccc(OCc5ccccc5)c(Cl)c4)c3c2)cs1`, the inhibition was 4.21% in assay [1], 3.42% in assay [2] and 2.9% in assay [3].

On to `CN1CCN(CCCN(Cc2cccc(-c3cccc(CNCc4ccc5c(c4)OCO5)c3)c2)C(=O)CCC2CCCC2)CC1`, for which the inhibition was determined as 16.7% in assay [1], 12.2% in assay [2] and 10.4% in assay [3].

With `CCNc1cc(C(=O)N[C@@H](Cc2ccco2)[C@H](O)CNC2CCCCC2)cc(N2CCCCS2(=O)=O)c1`, the inhibition was found to be 1.99% in assay [1], 2.4% in assay [2] and 2.15% in assay [3].

For `Cc1ccc2[nH]c3c(c2c1)CC(C(=O)NCCC(C)C)NC31CCN(Cc2ccccc2)CC1` (stereo not drawn), the inhibition in assay [1] was 0.11%; in assay [2], -3.4%; in assay [3] it was 0.79%.

Regarding `Nc1cccc(CNCc2ccc(-c3cccc(-c4nc5cc(C(F)(F)F)ccc5[nH]4)c3)cc2)c1`, the results for the inhibition in assay [1], in assay [2] and in assay [3] were 0.23%, 1.1% and 1.02%, respectively.

For `c1ccc(-c2cccnn2)cc1`, the inhibition came to 1.25% in assay [1], 1.26% in assay [2] and 1.72% in assay [3].

As to `Fc1cccc(COc2ccc(Nc3ncnc4sc(C#CCNC5CCC5)cc34)cc2Cl)c1`, the inhibition in assay [1] is 6.7%; in assay [2] it was 5.05%; in assay [3] it was 2.46%.

`CCOc1cc2c(cc1S(=O)(=O)c1ccc(COc3ccc(C(F)(F)F)cc3)cc1)CCN(C)CC2`: the results for the inhibition in assay [1], in assay [2] and in assay [3] were 1.72%, 3.79% and 1.18%, respectively.

`Cc1cccc(N2CCN(C3CCC(NC(=O)c4cc5ccccc5[nH]4)CC3)CC2)c1C` (stereo not drawn): the values for the inhibition in assay [1], in assay [2] and in assay [3] were 2.31%, 1.82% and 1.43%, respectively.

Take `O=C(Nc1ccc(-c2cccc(CN3CCC(O)CC3)c2)cc1)c1cccc(Cl)c1`: the inhibition is 24.1% in assay [1], 17.8% in assay [2] and 16.8% in assay [3].

On to `CN(C)c1ccc2c(c1)Sc1cc(N(C)C)ccc1N2C(=O)c1cccc(C(=O)O)c1`, for which the inhibition is -1.08% in assay [1], -0.19% in assay [2] and 7.43% in assay [3].

With `O=C(C=Cc1ccc(F)cc1)NC1CCC(CCN2CCc3ccc(-c4cnccn4)cc3CC2)CC1` (stereo not drawn), the figures for the inhibition in assay [1], in assay [2] and in assay [3] were 0.54%, -0.24% and 1.49%, respectively.

For the molecule `O=C(Nc1ccccc1)Nc1cccc(-c2cccc(-c3nc4cc(F)ccc4[nH]3)c2)c1`, the figures for the inhibition in assay [1], in assay [2] and in assay [3] were 2.45%, 2.61% and 1.59%, respectively.

Take `Cc1[nH]n(-c2cccc(C(F)(F)F)c2)c(=O)c1-c1ccc(Cl)cc1`: the inhibition in assay [1] came out at 3.56%; in assay [2], 6.35%; in assay [3], 5.69%.

Take `COc1ccc(NC(=O)C2c3ccccc3C(=O)N(CC(C)C)C2c2cccs2)cc1OC` (stereo not drawn): the values for the inhibition in assay [1], in assay [2] and in assay [3] were -0.36%, 0.34% and 0.28%, respectively.

For the molecule `c1cc(Cc2ccc(Nc3c4ccccc4nc4ccccc34)cc2)cc(Nc2c3ccccc3nc3ccccc23)c1`, the inhibition in assay [1] came to 5.95%; in assay [2], 5.85%; in assay [3] it was 2.19%.

Consider `CN1CCN(c2ccc(-c3cccc(NC(=O)c4cccc([N+](=O)[O-])c4)c3)nn2)CC1`, for which the figures for the inhibition in assay [1], in assay [2] and in assay [3] were 3.29%, 1.6% and 1.84%, respectively.

For the molecule `CC(=O)C=C1CC(=O)N(C[C@@H](O)[C@H]2O[C@@H]3OC(C)(C)O[C@@H]3[C@H]2O)c2ccccc2N1`, the inhibition was 2.82% in assay [1], 3.82% in assay [2] and 2.35% in assay [3].

For the molecule `COCCN1CCN(Cc2cccc(-c3ccc(-c4nc5ccccc5[nH]4)cc3)c2)CC1`, the inhibition in assay [1] is 0.45%; in assay [2], -3.13%; in assay [3], -1.36%.

For the molecule `Cc1ccnc2nc(C(=O)Nc3cc(Cl)ccc3N3CCOCC3)nn12`, the inhibition was 5.13% in assay [1], 5.74% in assay [2] and 5.36% in assay [3].

On to `O=C(Nc1ccc(NC2=NCCN2)cc1)c1ccc(C(=O)Nc2ccc(NC3=NCCN3)cc2)cc1`, for which the results for the inhibition in assay [1], in assay [2] and in assay [3] were 17.6%, 18.1% and 6.75%, respectively.

As to `COc1cc(NC(=O)N2CCc3cc(OC)c(OCCN4CCCCC4)cc32)cc(C(F)(F)F)c1`, the inhibition in assay [1] stood at 12.9%; in assay [2] it was 12.7%; in assay [3], 9.77%.

Turning to `O=C(NCC1CCN(Cc2cccc(C(F)(F)F)c2)C1)c1cc(-c2cccc(F)c2)cs1` (stereo not drawn), the inhibition in assay [1] is 5.58%; in assay [2] it was 5.35%; in assay [3] it was 5.45%.

For the molecule `Cc1ccc(NC(=O)c2ccc(Cl)c(Cl)c2)cc1-c1ccc(C(=O)Nc2ccncc2)cc1`, the inhibition is -0.14% in assay [1], 0.86% in assay [2] and -1.3% in assay [3].

As to `O=C(Nc1ccc(-c2nc3ccccc3[nH]2)cc1)C1CCN(Cc2ccc(F)cc2)CC1`, the inhibition in assay [1] was 41.4%; in assay [2], 44.9%; in assay [3] it was 30.5%.

Turning to `Cc1cc(Nc2ccc(C(C)(C)C)cc2)c2[nH]ncc2n1`, the results for the inhibition in assay [1], in assay [2] and in assay [3] were 16.1%, 26.2% and 4.28%, respectively.

Consider `CCCOc1ccc(N2C(N)=NC(N)=NC2(C)C)cc1`, for which the inhibition in assay [1] turned out to be 3.43%; in assay [2] it was 1.16%; in assay [3], 2.09%.

In the case of `Nc1ccc2[nH]cc(C3CCN(CCC4CCN(C(=O)/C=C/c5ccc(Cl)c(Cl)c5)CC4)CC3)c2n1`, the values for the inhibition in assay [1], in assay [2] and in assay [3] were 1.27%, -0.31% and -0.02%, respectively.

For the molecule `COc1ccc2nccc([C@@H](O)CN3CCC(c4cc(-c5ccc(Cl)cc5)[nH]n4)CC3)c2n1`, the inhibition came to 64.9% in assay [1], 78.2% in assay [2] and 81.2% in assay [3].
